Compounds with a hit are over-represented: about 3.1% of the library has one in this group of screens.
Nrf2 inh: Nrf2 qHTS screen for inhibitors. Potency, µM (highest dose often 46 µM), without a hit: top-dose activity change, negative = inhibition, usual class: inhibitors. A549 ARE-Fluc reporter, luciferase luminescence, 18-24 h. AID 504444, 2011. 360,000 tested, 2.1% active; further: on the % scale 0 is the no-effect control and ±100 the full control effect; nearly all actives have a fitted effect of over 60% in size
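A549 ARE_Fluc cells, 5000/well, 5% FBS OPTI-MEM; compounds in dose-response, 18-24 h at 37 °C/5% CO2; CellTiter-Fluor viability read (Ex 405/Em 525), then BugLite luciferase luminescence = Nrf2 activity.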
mIDH1 inhibitor: qHTS for Inhibitors of mutant isocitrate dehydrogenase 1 (IDH1): qHTS; Potency, µM (titrated, usually from 76.6 µM), for the others: at the highest dose activity change, negative = inhibition, most hits filed as inhibitors; 390,000 tested, 0.093% active; IDH1-R132H enzyme, NADPH consumption, diaphorase/resazurin fluorescence; further: on the % scale 0 is the no-effect control and ±100 the full control effect; nearly all actives have a fitted effect of over 65% in size
Target sequence (O75874 whole entry R132H, stated change not applied): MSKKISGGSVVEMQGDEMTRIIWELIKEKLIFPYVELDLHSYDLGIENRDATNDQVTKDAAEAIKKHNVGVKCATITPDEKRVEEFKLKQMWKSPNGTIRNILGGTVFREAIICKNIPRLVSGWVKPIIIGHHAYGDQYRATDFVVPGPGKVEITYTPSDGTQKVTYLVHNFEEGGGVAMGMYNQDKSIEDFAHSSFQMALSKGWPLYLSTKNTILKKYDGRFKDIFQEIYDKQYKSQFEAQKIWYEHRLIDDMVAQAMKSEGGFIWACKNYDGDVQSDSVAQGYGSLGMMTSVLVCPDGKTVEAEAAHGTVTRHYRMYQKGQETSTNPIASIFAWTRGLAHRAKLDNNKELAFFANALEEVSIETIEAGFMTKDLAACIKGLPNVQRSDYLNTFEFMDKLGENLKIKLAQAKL
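IDH1-R132H (0.5 ug/mL dispensed) in pH 7.5 Tris buffer was preincubated 30 min with compound, then given a substrate mix of 0.016 mM NADPH and 2 mM alpha-KG for 80 min at room temperature; remaining NADPH was read by diaphorase/resazurin fluorescence.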
TrxR1 substrate: qHTS Assay for Substrates of Mammalian Selenoprotein Thioredoxin Reductase 1 (TrxR1): qHTS. Thioredoxin reductase 1, cytoplasmic (Rattus norvegicus), O89049. purified TrxR1 substrate turnover, NADPH consumption readout. Potency, µM (highest dose often 114 µM), for the others: at the top dose activity change, negative = substrate turnover. 390,000 tested, 0.01% active. AID 588456, 2011; further: on the % scale 0 is the no-effect control and ±100 the full control effect; nearly all actives have a fitted effect of over 50% in size
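Rat TrxR1, dispensed at 90 nM, was prereduced with 400 uM NADPH (final) for 5 min at ~22 deg C, then incubated with compound 15 min before 400 uM selenite. A first-read NADPH fluorescence drop versus no-compound background flagged substrates.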
rTrxR1 inhibitor: qHTS Assay for Inhibitors of Mammalian Selenoprotein Thioredoxin Reductase 1 (TrxR1): qHTS; recombinant rTrxR1, NADPH fluorescence consumption, selenite substrate; AID 588453, 2011; Potency, µM (titrated, usually from 114 µM), inactives show at the highest dose activity change, negative = inhibition, most hits filed as inhibitors; Thioredoxin reductase 1, cytoplasmic (Rattus norvegicus), O89049; 390,000 tested, 1% active; further: on the % scale 0 is the no-effect control and ±100 the full control effect; nearly all actives have a fitted effect of over 65% in size
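Rat TrxR1 (90 nM in the dispensed reagent) was pre-reduced with 400 uM NADPH for 5 min at room temperature, then incubated with compound for 15 min. After 400 uM selenite was added, NADPH fluorescence (Ex 340/Em 450 nm) was followed for 8 min.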
Mito fusion act: qHTS Assay for Small Molecule Inhibitors of Mitochondrial Division or Activators of Mitochondrial Fusion; S. cerevisiae fusion-defective mutant growth rescue, CellTiterGlo 48 h; Potency, µM (series often up to 46.1 µM), without a hit: at the highest dose growth rescue (activation), hits mostly activators; 320,000 tested, 0.23% active; AID 485298, 2010; further: % of control where 0% means no effect; nearly all actives have a fitted effect of over 45% in size
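Growth-rescue viability read-out: after 48 h at the non-permissive 37C in glycerol/ethanol YPEG, yeast mitochondrial fusion mutants are measured by CellTiterGlo luminescence; compounds (23 nl pinned per well) restoring growth score as division inhibitors or fusion activators.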
A549 tox: Nrf2 qHTS screen for inhibitors: counterscreen for cytotoxicity; A549 ARE-Fluc cells, CellTiter-Fluor viability, 18-24 h; Potency, µM (doses to about 46 µM), for inactives: top-dose activity change, negative = cytotoxicity, most hits filed as inhibitors; 390,000 tested, 0.16% active; further: on the % scale 0 is the no-effect control and ±100 the full control effect
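A549 ARE-Fluc cells in 5% FBS OPTI-MEM, 5000 cells/well, rested 2 h then exposed to compounds in concentration-response for 18-24 h at 37 °C. Viability by CellTiter-Fluor fluorescence (Ex 405/Em 525) after 30 min; luciferase luminescence (BugLite, 15 min, RT) read afterwards.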
* = called active by the depositor; i = inactive; ? = inconclusive; / = not tested or not shown; [ ] = remark or other dose. The call rests on the fitted dose curve; in most records, active means well fitted curve in the direction sought with a large enough effect; inconclusive means small, poorly fitted or top-dose-only effect, or another doubt; inactive means no such curve, though single readings can be large; an effect the other way counts as inactive or inconclusive. Potency means the concentration at half of the fitted maximal effect.

SMILES | Nrf2 inh | mIDH1 inhibitor | TrxR1 substrate | rTrxR1 inhibitor | Mito fusion act | A549 tox
O=C(CCS(=O)(=O)c1nc(-c2cccs2)cc(C(F)(F)F)n1)Nc1cccc(O)c1 | 4%[9.27 µM] | 14% | 9%[2.29 µM] | 18µM* | / | 2%
COc1ccc(C(=O)Nc2ccc(S(=O)(=O)N3CCOCC3)cc2)cc1 | -17% | 7% | 5%[57.1 µM] | 12%[57.1 µM] | / | -4%
COc1ccc(C(=O)Oc2ccc(=O)n(-c3ccccc3)n2)cc1 | 1.6µM* | 0% | 1% | ? | -2% | /
Cc1c2cnn(CC(=O)N3CCN(c4ccc(F)cc4)CC3)c(=O)c2c(C)n1Cc1ccc(F)cc1 | ? | 0% | 1% | 0% | / | -11%
COc1ccc(NC(=O)Cn2c(=O)n(-c3cc(C)cc(C)c3)c(=O)c3oc4ccccc4c32)cc1OC | -25% | -9% | 0% | 12% | / | -9%
O=C1C=CC(=O)N1CCCCCCCCCCN1C(=O)C=CC1=O | 26µM* | 1% | 9%[2.29 µM] | ? | / | ?
COc1cc2c(cc1OC)C(COc1ccc3c(C)cc(=O)oc3c1)N(C(=O)c1ccc(C)c(C)c1)CC2 (stereo not drawn) | -14%[9.27 µM] | -18% | 30% | 19% | / | -2%
Cc1cccc(C(=O)N2CCN(c3ncnc4c3cnn4-c3ccccc3)CC2)c1 | 18µM* | -2% | -4% | -3% | 10% | -15%
O=C(COC(=O)c1ccccc1OCCOc1ccccc1)Nc1ccccc1Br | / | / | -5% | -1% | / | /
C/C(=N\O)C(=O)C(CN1CCCCC1)CN1CCCCC1 | -6% | 5% | 20%[57.1 µM] | 0.45µM* | -9% | -9%
COc1ccccc1NC(CC(=O)c1ccccc1)C(=O)OCC(=O)c1ccc(C)c(C)c1 (stereo not drawn) | ? | 7% | -8% | 45µM* | -3% | -11%
CC(C)CC(NC(=O)CCC(=O)OCC(=O)[C@@]1(O)CCC2[C@@H]3CCC4=CC(=O)C=C[C@]4(C)C3[C@@H](O)C[C@@]21C)C(=O)O (stereo partly drawn) | ? | -2% | 0% | 8% | -1% | -12%
NNc1nc(-c2ccccc2)cc(-c2ccccc2)n1 | 9.2µM* | 12% | 0% | 11% | 13% | -3%
O=C(O)C(Oc1ccc2cc(-c3ccc(Cl)cc3)c(=O)oc2c1)c1ccccc1 (stereo not drawn) | 5% | 4% | i | 45µM* | 1% | 8%
O=C(CCNc1ccc(F)cc1)c1ccco1 | 15% | 1% | -4% | 11µM* | -2% | -5%
CCCCNC(=O)CS(=O)Cc1nc(-c2cccs2)oc1C (stereo not drawn) | -23% | 5% | 5%[57.1 µM] | 6.3µM* | -1% | 0%
CCCC(=O)Nc1ccc(C(=O)Nc2cc(C(F)(F)F)ccc2Cl)cc1 | 10µM* | -10% | 1% | 6% | 2% | -14%
Cc1cc2c(s1)c1cnn(Cc3ccc(C(=O)O)cc3)c(=O)c1n2C | 4% | / | / | / | / | 1%
COc1ccccc1CNS(=O)(=O)c1ccc2c(c1)CC(C)N2C(=O)C1CCC1 (stereo not drawn) | 18µM* | 8% | -3% | -4% | 7% | -14%
COc1cccc(CNC(=O)c2ccc3nc(CCc4ccccc4)oc3c2)c1OC | / | 8% | -3%[57.1 µM] | 9%[57.1 µM] | / | 6%
Cn1nc(C(C)(C)C)cc1C(=O)NNC(=O)c1ccc(C(F)(F)F)cc1 | 21µM* | 6% | -16% | -15% | 0% | 13%
CC(C)CNC(=O)C1Nc2ccccc2C2C=CCC12 (stereo not drawn) | 1% | -19% | 9%[57.1 µM] | 10µM* | / | -1%
CC(C)c1ccc(Cn2cnc3c(cnn3C(C)(C)C)c2=O)cc1 | / | / | -10% | -1% | / | /
Cc1cccc(OCCC(=O)NO)c1 | / | / | 4% | 11% | / | /
Cc1cc(=O)[nH]c(N/N=C/C=C/c2ccccc2)n1 | 13% | -4% | -9% | 1% | 0% | -1%
SMILES | Nrf2 inh | mIDH1 inhibitor | TrxR1 substrate | rTrxR1 inhibitor | Mito fusion act | A549 tox
Cc1cc(C)c2oc(-c3cccc(NC(=O)c4ccco4)c3)nc2c1 | -8% | 0% | 11% | 4% | / | 2%
CCn1c2ccccc2c2nnc(SCc3ccccc3)nc21 | ? | 4% | 6% | 13% | 16µM* | -4%
O=C(Nc1ccccc1)C1=C[C@@H](c2ccc(Br)cc2)C[C@@H](OCc2ccc(CO)cc2)O1 | 18µM* | -6% | -5% | -4% | 10% | -11%
CCc1ccc(N/C(SC)=C(/C#N)C(N)=O)cc1 | ? | 1% | 1%[57.1 µM] | 21%[57.1 µM] | 5% | 10%
Cc1cccc(-n2c(SCC(=O)N3CC(=O)Nc4ccccc43)nc3ccccc3c2=O)c1C | 23µM* | -5% | 2% | 25% | -1% | -29%
CCOC(=O)N1CCC(NC(=O)c2ccc3c(c2)N=C(C)c2ccccc2S3)CC1 | 21µM* | -5% | -3% | 17% | 7% | -5%
COc1ccc(C2Nc3ccccc3C(=O)N2Cc2cccc(C(F)(F)F)c2)cc1COc1ccc(NC(C)=O)cc1 (stereo not drawn) | ? | / | / | / | / | -15%
CC(O)CNc1nc2sc3c(c2c(=O)n1CCc1ccccc1)CCCCC3 (stereo not drawn) | 31% | -7% | 4% | 50% | 20µM* | 0%
Cc1ccc(Cl)cc1NS(=O)(=O)c1cc2c(cc1Cl)CCC(=O)N2 | -25% | / | / | / | / | 10%
CSc1ncc(Cl)c(C(=O)Nc2ccc(S(=O)(=O)N3CCC(C)CC3)cc2)n1 | 21µM* | 16% | -3% | 12% | / | -9%
CCOC(=O)c1oc2ccc(S(=O)(=O)n3nc(-c4ccc(OC)cc4)cc3N)cc2c1C | ? | 3% | 4% | 11% | 13µM* | -3%
COC(=O)c1ccc(-c2csc(NC(=O)c3ccc(S(=O)(=O)N4CCc5ccccc5C4)cc3)n2)cc1 | 6% | 4% | -7% | -3% | -2% | 11%
CCOC(=O)c1cnc2c(C(F)(F)F)cccc2c1Nc1cccc(C(=O)OC)c1 | ? | -11% | -2% | 4% | / | 0%
O=c1c2cn[nH]c2nc(SCc2cccc(Br)c2)n1-c1ccc(Cl)cc1 | / | -25% | -5%[57.1 µM] | 13%[57.1 µM] | / | 6%
CCC1=NN(C(=O)C(=O)Nc2ccccc2OC)C(O)(C(F)(F)F)C1 (stereo not drawn) | 7% | 1% | -7% | 6% | 3% | -18%
